Several values for one entry are separate records, joined by “and”; a condition that tells them apart may be missing. Identical values can stand only once. Hit rate of the full screen: of about 420,000 compounds, about 75 (0.02%) were called active. The call rests on the fitted dose curve; in most records, active means well fitted activation curve with a large enough effect; inconclusive means small, poorly fitted or top-dose-only effect; inactive means no such curve, though single readings can be large or run the other way. This excerpt belongs to a sample that is enriched for actives. Some structures have more than one record in an assay (separate samples or runs), and their calls can disagree.
Assay: qHTS for Inducers of the Endoplasmic Reticulum Stress Response (ERSR) in Human Glioma: qHTS; further: nearly all actives have a fitted effect of over 35% in size; on activation: % of control where 0% means no effect
Conditions: U87-MG GRP78 promoter luciferase reporter, 16 h; activation: active compounds read high
Description: Primary protein unfolding takes place for many diseases, including diabetes and hypoxia, , and triggers a reaction in the cells called ER stress response (ERSR). ). ERSR is designed as a repair mechanism, but ultimately leads to cell death via apoptosis if conditions triggering protein unfolding persist (1). The molecular clue to ERSR activation is the enhancement of the expression of key molecular chaperones, including the glucose regulated protein (GRP) 78. GRP78 is the main sensor for protein folding and the main actuator of the ERSR.
In a collaboration between the Southern Research Institute and the NIH Chemical Genomics Center, a cell based screen was developed that reliably uses GRP78 as a sensor to identify small molecules as inducers of ERSR. In resting conditions, GRP78 binds proteins and acts as a natural repressor. Once unfolded proteins are present in the ER, GRP78 releases some of the repressors and binds to the unfolded proteins. The release of the repressors executes the ERSR program. Using a human glioma cell line in a miniaturized, luminescent format, a high-throughput screen was developed to identify actuators of the ERSR.
(1) Soboloff, J. and S. A. Berger (2002). "Sustained ER Ca2+ depletion suppresses protein synthesis and induces activation-enhanced cell death in mast cells." J Biol Chem 277(16): 13812-20.
NIH Chemical Genomics Center [NCGC]
NIH Molecular Libraries Probe Centers Network [MLPCN]
Assay Submitter (PI): Maurizio Grimaldi, Southern Research Institute
Stable transfected human glioma cell line, U87-MG, are dispensed at density 1000 cells/well into Greiner white solid bottom 1536-well assay plates. Compounds are transferred via Kalypsys pin tool equipped with 1536-pin array (10nl slotted pins, V&P Scientific, San Diego, CA). The assay plates will be incubated for 16 hours and developed by adding appropriate quantities of the Promega Bright Glo reagent. The plates will be incubated at room temperature for 10 minutes prior to being transferred into a ViewLux high-throughput CCD imager (PerkinElmer), wherein end-point measurements of luminescence are acquired.
Potency means the concentration at half of the fitted maximal effect.

SMILES | activation | Potency
C#C[C@]1(O)CC[C@H]2[C@@H]3CCC4=CC(=O)CC[C@@H]4[C@H]3CC[C@@]21CC | 3.01% (inactive) and -1.02% (inactive) | 20 µM (active)
Cc1cc(-c2ccnc(-n3ncc(C(=O)NCCc4ccncc4)c3C)n2)c(C)s1 | -1.46% (inactive) | –
CC[C@H](C)[C@H](NC(=O)[C@@H](N)CCC(=O)O)C(=O)N[C@@H](CC(C)C)C(=O)N[C@@H](CC(=O)O)C(=O)N[C@H](C(=O)N1CCC[C@H]1C(=O)N[C@@H](CO)C(=O)N[C@H](C(=O)O)[C@@H](C)O)C(C)C | -2.27% (inactive) | –
O=c1c(CN2CCOc3ccc(CN4CCC(Oc5cccnc5)CC4)cc3C2)coc2ccccc12 | -1.61% (inactive) | –
N#Cc1cccc(-c2ccc3ncnc(NCc4cccs4)c3c2)c1 | -10.9% (inactive) | –
CCC1CN(CCNC(=O)c2cccc(C)n2)Cc2cc(OC)ccc2O1 (stereo unspecified) | -0.701% (inactive) | –
O=C(C(=O)N1CCOc2ccc(CN3CCN(Cc4ccccn4)CC3)cc2C1)c1ccccc1 | -4.17% (inactive) | –
C=C1/C(=C\C=C2\CCCC3(C)C2CCC3C(C)/C=C/C(O)C2CC2)CC(O)CC1O (stereo unspecified) | -9.49% (inactive) | –
O=C(NCC1Cc2cc(F)cc(-c3cnccn3)c2O1)C1COc2ccccc2O1 (stereo unspecified) | -2.7% (inactive) | –
COc1ccc(F)c(CN2CCC3(CCC(CNC(=O)c4ccn(C)n4)O3)CC2)c1 (stereo unspecified) | -4.54% (inactive) | –
Cc1ccc(-c2ccc(C(=O)N3CCc4nnc(CNC(=O)c5ccccc5)n4CC3)cc2)cc1 | -3.28% (inactive) | –
COc1ccnc(C[S@@](=O)[C@@H]2Nc3ccc(OC(F)F)cc3N2)c1OC | -1.51% (inactive) | –
N#Cc1ccccc1-c1ccc2ncnc(NCc3cccnc3)c2c1 | -2.79% (inactive) | –
CC(=O)Nc1cc(C(=O)N2CCc3c(Cl)cccc3C2)cc2ncn(CCc3ccccn3)c12 | -1.89% (inactive) | –
COc1ccc2c(c1)CCc1cnc(-n3ncc(C(=O)NCCN4CCOCC4)c3C)nc1-2 | 5.73% (inactive) | –
C[C@]12CC[C@@H]3C(=CCc4cc(O)ccc43)[C@@H]1CCC2=O | 2.61% (inactive) | –
CCC1CN(CCNC(=O)c2ccsc2)Cc2cc(OC)ccc2O1 (stereo unspecified) | -2.11% (inactive) | –
CCOC(=O)N1CCN(Cc2ccc3c(c2)CN(C(=O)c2cccc(-n4cccn4)c2)CCO3)CC1 | -2.17% (inactive) | –
Cc1ccc(/C=C(\C#N)C(=O)Nc2cc(C)ccc2C)cc1 | -3.56% (inactive) | –
CCC(C)C1OC2(C=CC1C)CC1CC(C/C=C(/C)C(OC3CC(OC)C(OC4CC(OC)C(NC(C)=O)C(C)O4)C(C)O3)C(C)/C=C\C=C3\COC4C(O)C(C)=CC(C(=O)O1)C34O)O2 (stereo unspecified) | -10.3% (inactive) | –
CO[C@H]1COC(=O)[C@@H](C)NC(=O)C/C=C\[C@@H](C)[C@H](OC)COC(=O)C/C=C\[C@@H]1C | -4.07% (inactive) | –
O=C1OC(C(O)CO)C(O)=C1O (stereo unspecified) | -2.25% (inactive) | –
COc1ccc2c(c1)CCc1cnc(-n3ncc(C(=O)NCc4cccnc4)c3C3CC3)nc1-2 | -2.79% (inactive) | –

SMILES | activation | Potency
NNc1nnc(Cc2ccncc2)c2ccccc12 | -5.05% (inactive) | –
Cc1cc[n+](C2CCCCC2)cc1 | 0.895% (inactive) | –
CC[C@H](C)[C@H](NC(=O)[C@H](Cc1ccc(O)cc1)NC(=O)[C@@H](NC(=O)[C@H](CCCN=C(N)N)NC(=O)[C@@H](N)CC(=O)O)C(C)C)C(=O)N[C@@H](Cc1cnc[nH]1)C(=O)N1CCC[C@H]1C(=O)N[C@@H](Cc1ccccc1)C(=O)O | -0.592% (inactive) | –
COc1ccccc1-c1ccnc(-n2ncc(C(=O)NCCc3ccncc3)c2C)n1 | -0.593% (inactive) | –
CN(C)c1ccc(/C=C/c2sc3ccccc3[n+]2CCCCBr)cc1 | -6.95% (inactive) | –
COc1c(O)c2c(=O)cc(OC)c3c4c(OC)cc(=O)c5c(O)c(OC)c6c(c(c1C[C@@](C)(O)[C@H]6C(C)=O)c23)c54 | -6.89% (inactive) | –
CC[C@H](C)[C@H](NC(=O)[C@H](Cc1cnc[nH]1)NC(=O)[C@@H](N)CCC(=O)O)C(=O)N1CCC[C@H]1C(=O)N[C@@H](C)C(=O)O | -2.54% (inactive) | –
COc1cccc([C@H]2Oc3ccc(OC)cc3/C(=N\OCC[C@@H]3C=C[C@H](OC(C)=O)[C@H](COC(C)=O)O3)[C@@H]2O)c1 | -2.8% (inactive) | –
CCc1nc2cc(C(=O)NCC3CCS(=O)(=O)C3)cc(NC(=O)c3ccccc3OC)c2n1C (stereo unspecified) | -5.29% (inactive) | –
c1ccc(CN2CCN(Cc3ccc4c(c3)CN(Cc3c[nH]c5ccccc35)CCO4)CC2)nc1 | -3.67% (inactive) | –
COc1ccccc1C1CN(Cc2ccccc2O)Cc2ccccc2O1 (stereo unspecified) | -2.43% (inactive) | –
O=S(O)CNc1ccc(S(=O)(=O)c2ccc(NCS(=O)O)cc2)cc1 | -4.53% (inactive) | –
Cc1c(O)cc2c(c1C)O[C@](C)(CCC[C@H](C)CCC[C@H](C)CCCC(C)C)CC2 | -2.5% (inactive) | –
CC(=O)OC[C@H]1O[C@@H](O[C@H]2[C@H](O)[C@@H](OC(=O)c3ccccc3C(=O)O)[C@H](O)O[C@@H]2COC(C)=O)[C@H](O)[C@@H](OC(=O)c2ccccc2C(=O)O)[C@@H]1O | -0.805% (inactive) | –
COCc1c(C(=O)NC2CCCCC2)cnn1-c1nccc(-c2ccccc2OC)n1 | 0.854% (inactive) | –
COC(=O)NC(c1ccccc1)[C@]1(C(C)=O)CCCC1=O (stereo partly specified) | -3.63% (inactive) | –
CN(C)c1ccc(/C=C/c2sc3ccccc3[n+]2C)cc1 | -8.55% (inactive) | –
C[C@@H]1CN(Cc2ccc3c(c2)CN(Cc2ccc(Oc4ncccn4)cc2)CCO3)C[C@H](C)O1 | -2.33% (inactive) | –
COc1ccc(CN2CCC3(CCC(CNC(=O)c4ccco4)O3)CC2)cc1OC (stereo unspecified) | 0.172% (inactive) | –
O=C(NCCN1CCOCC1)c1cnn(-c2nccc(-c3cccs3)n2)c1C1CC1 | -4.37% (inactive) | –
O=C(CCN1Cc2ccccc2OC(c2ccccc2)C1)N[C@@H]1CS(=O)(=O)C[C@H]1O (stereo partly specified) | -4.81% (inactive) | –
C=C1C(=CC=C2CCC[C@]3(C)[C@@H]([C@H](C)C=C[C@H](C)C(C)C)CC[C@@H]23)C[C@@H](O)C[C@@H]1O | -0.319% (inactive) | –

Source: PubChem BioAssay AID602332 (National Center for Advancing Translational Sciences (NCATS), 2012)
